# Data published in the supplement of paper PMC5641865, “A screen for kinase inhibitors identifies antimicrobial imidazopyridine aminofurazans as specific inhibitors of the Listeria monocytogenes PASTA kinase PrkA” (The Journal of Biological Chemistry, 2017).
# ± gives the standard deviation of the averaged measurements.
# System: Listeria monocytogenes 10403S
# Test: growth inhibition relative to ceftriaxone-alone control; higher = stronger potentiation of ceftriaxone growth inhibition
# Settings: 10 µM; ceftriaxone 1 ug/ml; 12 h
# 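Also: End-point A600 read in BHI broth at 37 °C with 2% DMSO, inhibition computed as (1 − OD with compound plus ceftriaxone ÷ OD with ceftriaxone only) × 100.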
row,Compound,growth inhibition [%]
1,CCOc1nccc2c1nc(-c1nonc1N)n2CC,13.6 ± 0.53
2,O=C1NC(=O)/C(=C\c2ccc3nccnc3c2)S1,13.5 ± 10
3,COc1ccc(COc2ccc(Cc3cnc(N)nc3N)cc2OC)cc1,63.8 ± 9.7
4,Cc1nc(-c2ccccc2)n2nc(NCCCN3CCOCC3)ncc12,0.025 ± 1.1
5,Cc1ccc(C(=O)Nc2cccc(C(F)(F)F)c2)cc1Nc1nc(-c2cccnc2)nc2c1cnn2C,-1.9 ± 16
6,COC(=O)Nc1nc2cc(Oc3ccc(NC(=O)Nc4cccc(Br)c4)cc3)ccc2[nH]1,-0.0344 ± 20
7,COc1cc2nccc(Oc3ccc(NC(=O)C4(C(=O)Nc5ccc(F)cc5)CC4)cc3)c2cc1OC [XL-184 (Cabozantinib)],30.5 ± 5.4
8,CN1CCN(c2ccc3nc(-c4c(N)c5c(F)cccc5[nH]c4=O)[nH]c3c2)CC1 [Dovitinib Dilactic Acid (TKI258 Dilactic Acid)],33.4 ± 20
9,COc1ccc(-c2nn3ncccc3c2-c2ccnc(Nc3ccc(Cl)c(C(F)(F)F)c3)n2)cc1,-8.69 ± 0.94
10,Oc1cccc(-c2nc(-c3ccccc3)[nH]c2-c2ccncc2)c1,-3.01 ± 1.1
11,NCC(=O)Nc1ccc(-n2nc(C(F)(F)F)cc2-c2ccc3c(ccc4ccccc43)c2)cc1,85.45 ± 0.52
12,Oc1ccc(-c2nc(-c3ccc(F)cc3)c(-c3ccncc3)[nH]2)cc1,23.7 ± 32
13,CS(=O)(=O)CCNCc1nc(-c2ccc3ncnc(Nc4ccc(F)c(Cl)c4)c3c2)cs1,1.67 ± 6.4
14,COc1ccc(-c2nn3ncccc3c2-c2ccnc(Nc3ccc(F)c(F)c3)n2)cc1,-0.06 ± 1.5
15,CS(=O)(=O)CCNCc1ccc(-c2ccc3ncnc(Nc4ccc(OCc5cccc(C(F)(F)F)c5)cc4)c3c2)o1,-9.85 ± 16
16,CN(C)CCNC(=O)Nc1ccc(N(C)c2ccnc(Nc3ccc(CS(C)(=O)=O)cc3)n2)cc1,-2.69 ± 2
17,Nc1nccc(-c2c(-c3ccc(F)cc3)nn3cc(C(F)(F)F)ccc23)n1,-7.97 ± 19
18,O=c1cc(-c2cccc3c2Sc2ccccc2S3)oc(N2CCOCC2)c1,86.2 ± 1.3
19,CCC(=O)N1CCN(c2ccc(-n3c(=O)ccc4cnc5ccc(-c6cnc7ccccc7c6)cc5c43)cc2C(F)(F)F)CC1 [Torin 1],-4.1 ± 10

row,Compound,growth inhibition [%]
1,NS(=O)(=O)c1cccc(-c2cc3ccncc3cc2OCc2ccccc2)c1,8.53 ± 3.9
2,COc1cc2ncn(-c3cc(OCCc4ccccc4)c(C(N)=O)s3)c2cc1OC,-4.76 ± 1.4
3,COc1cccc(-n2ncc3c(N/N=C/c4cccc(F)c4)ncnc32)c1,6.27 ± 6.8
4,CCn1c(-c2nonc2N)nc2c(C#CC(C)(C)O)nc(OC[C@@H](N)c3ccccc3)cc21,71.3 ± 3.1
5,COc1ccc(-c2cc(-c3c[nH]nc3-c3ccccn3)ccn2)cc1,3.1 ± 4.7
6,Cc1ncc(-c2ccnc(Nc3ccc(S(C)(=O)=O)cc3)n2)n1C(C)C,97.4 ± 2.4
7,CCn1c(-c2nonc2N)nc2c(C#CC(C)(C)O)ncc(OC3CCNCC3)c21,77 ± 1.4
8,O=C(NCC1CC1)c1ccc(-c2cccc(C(=O)NC3CC3)c2)cc1,-0.0355 ± 1.1
9,O=C1NC(=O)/C(=C/c2ccc(-c3ccc(F)cc3O)o2)S1,70.7 ± 9.8
10,O=C1Nc2ccccc2/C1=C1/Nc2ccccc2C1=O [Indirubin],-11.4 ± 11
11,CCCNc1cccc(-n2ncc3c(N/N=C/c4ccncc4)ncnc32)c1,-6.32 ± 14
12,CN(C)C/C=C/C(=O)Nc1cc2c(Nc3ccc(F)c(Cl)c3)ncnc2cc1O[C@H]1CCOC1 [Afatinib (BIBW2992)],45.41 ± 0.44
13,CC(=O)NCc1cccc(C#Cc2cncnc2Nc2ccc(OCc3cccc(F)c3)c(Cl)c2)c1,-1.26 ± 2.3
14,COc1cc2ncn(-c3cc(OCc4ccccc4C(F)(F)F)c(C(N)=O)s3)c2cc1OC,-2.24 ± 0.56
15,O=C(Nc1n[nH]c2nc(-c3ccc(O)cc3)c(Br)cc12)C1CC1,-9.15 ± 4.2
16,N#Cc1ccc2c(-c3ccnc(NC4CC4)n3)c(-c3ccc(F)cc3)nn2c1,7 ± 2.3
17,C=CC(=O)N1CCC[C@@H](n2nc(-c3ccc(Oc4ccccc4)cc3)c3c(N)ncnc32)C1,42.1 ± 24
18,CNC(=O)c1cc(Oc2ccc(NC(=O)Nc3cc(C(C)(C)C)nn3-c3ccc4ncccc4c3)c(F)c2)ccn1 [DCC-2036 (Rebastinib)],21 ± 0.51
19,O=C1Nc2ccc(C(=O)c3ccco3)cc2C1=Cc1cc(Cl)c(O)c(Cl)c1,13.9 ± 4.5
